In the library only some 0.87% were active in any assay of this set; here they are far more common.
TDP1 block: qHTS Assay for Inhibitors of Tyrosyl-DNA Phosphodiesterase (TDP1) | Tyrosyl-DNA phosphodiesterase 1 (Homo sapiens), Q9NUW8 | recombinant TDP1, AlphaScreen DNA substrate cleavage | Potency, µM (highest dose often 130 µM), for the others: at the top dose activity change, negative = inhibition, actives largely listed as inhibitors | hit rate 0.28% among 350,000 | AID 485290, 2010; note: potency is the fitted concentration of half-maximal effect; % is set by controls: 0 for no effect and ±100 for the full control effect; nearly all actives have a fitted effect of over 40% in size
Target sequence (Q9NUW8 whole entry, looked up): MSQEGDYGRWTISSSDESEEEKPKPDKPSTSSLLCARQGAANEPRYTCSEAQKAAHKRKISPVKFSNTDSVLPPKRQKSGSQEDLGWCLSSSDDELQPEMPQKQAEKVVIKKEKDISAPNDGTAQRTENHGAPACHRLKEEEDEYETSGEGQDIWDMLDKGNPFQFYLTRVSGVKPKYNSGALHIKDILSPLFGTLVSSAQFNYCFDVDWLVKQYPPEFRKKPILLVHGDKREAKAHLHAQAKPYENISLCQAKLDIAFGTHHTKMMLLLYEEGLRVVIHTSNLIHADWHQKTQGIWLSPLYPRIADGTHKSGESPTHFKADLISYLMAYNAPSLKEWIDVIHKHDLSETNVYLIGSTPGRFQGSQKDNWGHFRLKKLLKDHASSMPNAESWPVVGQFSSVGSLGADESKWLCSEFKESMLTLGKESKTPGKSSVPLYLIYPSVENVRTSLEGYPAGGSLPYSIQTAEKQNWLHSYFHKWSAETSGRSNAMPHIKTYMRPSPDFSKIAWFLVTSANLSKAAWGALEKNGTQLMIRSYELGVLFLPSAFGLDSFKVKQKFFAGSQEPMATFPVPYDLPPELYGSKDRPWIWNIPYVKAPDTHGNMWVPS
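Signal: AlphaScreen proximity between streptavidin donor and anti-FITC acceptor beads on intact substrate. Reaction: Tdp1 1 nM, substrate 15 nM final, 5 min RT after 15 min compound preincubation.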
APE1 inh: qHTS Assay for Inhibitors of the Human Apurinic/apyrimidinic Endonuclease 1 (APE1) | DNA repair nuclease/redox regulator APEX1 (Homo sapiens), P27695 | recombinant APE1, TAMRA/BHQ-2 abasic DNA cleavage fluorescence | Potency, µM (titrated, usually from 65.8 µM), inactives show at the highest dose activity change, negative = inhibition, usual class: inhibitors | hit rate 0.35% among 350,000;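 note: potency is the fitted concentration of half-maximal effect; plate controls were vehicle for no effect and reference inhibitor for full effect; nearly all actives have a fitted effect of over 55% in size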
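Measures dequenching upon AP-site incision of a 5'-TAMRA/3'-BHQ-2 THF-containing duplex, 50 nM; human APE1 0.75 nM after 15 min room-temperature exposure to compound; kinetic three-point read at one-minute spacing.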
BLM inh-1: qHTS Assay for Inhibitors of Bloom's syndrome helicase (BLM). RecQ-like DNA helicase BLM (Homo sapiens), P54132. recombinant BLM DNA unwinding, fluorescence dequenching. Potency, µM (titrated, usually from 56.1 µM), for the others: at the highest dose activity change, negative = inhibition, usual class: inhibitors. hit rate 0.2% among 350,000;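 note: potency is the fitted concentration of half-maximal effect; plate controls were vehicle for no effect and no enzyme for full effect; nearly all actives have a fitted effect of over 35% in size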
GCN5L2 inh-1: qHTS Assay for Inhibitors of GCN5L2 | Histone acetyltransferase KAT2A (Homo sapiens), Q92830 | GCN5L2 HAT assay, ThioGlo1 CoA-SH fluorescence | Potency, µM (top dose mostly 58.9 µM), for inactives: top-dose activity change, negative = inhibition, actives largely listed as inhibitors | hit rate 0.21% among 390,000 | AID 504327, 2011; note: potency is the fitted concentration of half-maximal effect; % is set by controls: 0 for no effect and ±100 for the full control effect
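ThioGlo1-coupled HAT assay: 20nM GCN5L2, 70uM acetyl-CoA, 75uM H3(1-25) peptide, pH 7.5. Fluorescence read at 340/540nm at start and after 20 min at room temperature.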
RECQ1 inh-1: qHTS Assay for Inhibitors of RecQ-Like Dna Helicase 1 (RECQ1); RECQ1 DNA unwinding, red fluorescence kinetic read; Potency, µM (doses to about 57.3 µM), for inactives: at the top dose activity, negative = inhibition, actives largely listed as inhibitors; hit rate 0.54% among 240,000; AID 2549, 2010;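 note: potency is the fitted concentration of half-maximal effect; plate controls were vehicle for no effect and no enzyme for full effect; nearly all actives have a fitted effect of over 30% in size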
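50 nM RECQ1T1 preincubated 15 min with compound in Tris pH 8.0 buffer with MgCl2, DTT, Tween-20 and 2.5 ug/ml poly(dI-dC); started with 200 nM TAMRA/BHQ-2 forked duplex and 2 mM ATP. Unwinding read as fluorescence (525/598 nm), two reads 2 h apart.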
BLM inh-2: qHTS Confirmation Assay for Inhibitors of Bloom's syndrome helicase (BLM); BLM DNA unwinding, fluorescence quenching, biochemical; Potency, µM, for inactives: max response, negative = inhibition, usual class: inhibitors; AID 2585, 2010; hit rate 40% among 220; shares compounds with BLM inh-1;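 note: strand separation dequenches TAMRA so unwinding raises red fluorescence; potency is the fitted concentration of half-maximal effect; series mostly up to about 69 µM; % is set by controls: 0 for no effect and ±100 for the full control effect; nearly all actives have a fitted effect of over 45% in size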
RECQ1 inh conf: Confirmation qHTS Assay for Inhibitors of RecQ-Like Dna Helicase 1 (RECQ1). shares compounds with RECQ1 inh-1. RECQ1 helicase DNA unwinding, fluorescence. Potency, µM (series often up to 229 µM), without a hit: top-dose activity change, negative = inhibition, hits mostly inhibitors. hit rate 28% among 610; note: potency is the fitted concentration of half-maximal effect; % is set by controls: 0 for no effect and ±100 for the full control effect; nearly all actives have a fitted effect of over 45% in size
ADP FP counter: Counterscreen for RECQ1 Inhibitors: ADP Fluorescence Polarization Displacement Assay; shares compounds with RECQ1 inh-1; AID 2711, 2010; Potency, µM (top dose mostly 228 µM), without a hit: at the highest dose activity change, negative = inhibition, most hits filed as inhibitors; ADP fluorescence polarization displacement counterscreen; hit rate 27% among 530; note: potency is the fitted concentration of half-maximal effect; % is set by controls: 0 for no effect and ±100 for the full control effect; nearly all actives have a fitted effect of over 45% in size
RECQ1 inh-2: Confirmation qHTS Assay for Inhibitors of RecQ-Like Dna Helicase 1 (RECQ1) - Round 2 Cherry Picks; hit rate 15% among 1,100; Potency, µM (doses to about 119 µM), without a hit: at the top dose activity, negative = inhibition, actives largely listed as inhibitors; recombinant RECQ1 DNA unwinding, red fluorescence; shares compounds with RECQ1 inh-1; note: potency is the fitted concentration of half-maximal effect; % is set by controls: 0 for no effect and ±100 for the full control effect; nearly all actives have a fitted effect of over 50% in size
GCN5L2 inh-2: qHTS Assay for Inhibitors of GCN5L2: Hit confirmation; GCN5L2 HAT, ThioGlo1 CoA fluorescence, 20 min; AID 588347, 2011; Potency, µM, hits mostly inhibitors; hit rate 70% among 140; shares compounds with GCN5L2 inh-1
Starred values were filed as active, the others as inactive; i = inactive; u = inconclusive; x = no result shown; [ ] = dose if it differs, or a comment. Calls come from the whole dose curve; as a rule, active = well fitted curve in the direction sought with a large enough effect; inconclusive = small, poorly fitted or top-dose-only effect, or another doubt; inactive = no such curve, though single readings can be large; an effect the other way counts as inactive or inconclusive.

SMILES	TDP1 block	APE1 inh	BLM inh-1	GCN5L2 inh-1	RECQ1 inh-1	BLM inh-2	RECQ1 inh conf	RECQ1 inh-2	others
CC(C)CC1Nc2ccc(C(=O)NCCCN3CCOCC3)cc2NC1=O (configuration not stated)	-12%	36%	2%	0%	x	x	x	x
COc1ncnc2c1NC1=C(S2)C(=NCCC(=O)O)CC(C)(C)C1	-5%	u	u	-24%	u	x	x	79µM*
O=C(CCS(=O)(=O)c1ccc(Br)cc1)NCc1cccs1	22µM*	u	1%	-1%	u	x	x	u
NNc1nc(C(F)(F)F)nc2ccccc12	8%	u	-7%	-7%	-5%	x	x	x
COc1cccc(C2c3c(ncn(-c4ccc(F)cc4)c3=N)Oc3ccc4ccccc4c32)c1 (configuration not stated)	4%	x	x	x	x	x	x	x
CC/C(=C/c1sc2ccc(C)cc2[n+]1CCCS(=O)(=O)[O-])SC	-2%	-10%	-3%	-13%	u	x	x	-4%
Cc1nc2cc(-c3ccsc3-n3c(C)ccc3C)[nH]n2c(=O)c1Cl	x	u	16µM*	u	2.8µM*	u	40µM*	u	ADP FP counter=32µM*
CN(CCC#N)C(=O)COC(=O)c1c2c(nc3ccccc13)/C(=C/c1ccco1)CC2	x	14µM*	14µM*	u	16µM*	u	x	u
O=C1C=C(c2ccc3c(c2)OCO3)C[C@@H](c2ccc3c(c2)OCO3)C1	0%	-7%	x	0%	x	x	x	x
O=C(NCc1ccco1)c1c2c(nc3ccccc13)CCC2	x	u	18µM*	-10%	28µM*	u	x	u
CC(=O)Nc1ccc(S(=O)(=O)/N=C2\SCCN2S(=O)(=O)c2ccc(NC(C)=O)cc2)cc1	-3%	u	4%	-14%	u	x	x	-11%
O=C1/C(=C/c2ccco2)Oc2c1ccc(O)c2CN1CCCCC1	u	u	-4%	-15%	u	x	x	-17%
Cc1ccc(SCC(=O)c2ccc(CC(=O)O)s2)cc1	x	-12%	25µM*	-23%	25µM*	u	x	7%
CCOc1cccc(CNc2ccc(O)cc2)c1OCc1ccc(Cl)cc1	3%	-11%	28µM*	-13%	-9%	-11%	x	x
S=C(Nc1ccc2nsnc2c1)NC1CCCCC1	4%	-7%	13µM*	-4%	i	-11%	x	x
CCOc1ccccc1CNc1ccc(O)cc1	5%	-19%	28µM*	-4%	20µM*	-9%	10%[114 µM]	1%	ADP FP counter=56µM*
CCOC(=O)c1sc2nc3c(SCC(=O)O)cc(C(=O)c4cc(F)ccc4O)cn3c(=O)c2c1C	35µM*	8.9µM*	22µM*	-25%	u	32µM*	x	7%
Cc1nn(-c2ccccc2)c(Cl)c1C(=O)NCc1cccs1	0%	0%	-21%	17%	u	x	x	-22%
COc1cccc(NS(=O)(=O)c2ccc3c(c2)CCC(=O)N3)c1	0%	x	x	x	x	x	x	x
O=C(N/N=C/c1cccc(F)c1)c1cc(-c2ccco2)nc2ccccc12	x	4.5µM*	11µM*	u	22µM*	5.8µM*	28µM*	x	ADP FP counter=u
Cc1ccc(-c2cn3cccnc3n2)cc1NC(=O)c1ccc(Br)o1	5%	10%	-3%	-11%	-13%	x	x	x
CC[C@H]1OC(=O)[C@H](C)[C@@H](O[C@H]2C[C@@](C)(OC)[C@@H](O)[C@H](C)O2)[C@H](C)[C@@H](O[C@@H]2O[C@H](C)C[C@H](N(C)C)[C@H]2O)[C@](C)(O)C[C@@H](C)/C(=N\OCOCCOC)[C@H](C)[C@@H](O)[C@]1(C)O	x	7%[21 µM]	x	x	x	x	x	x
Cc1[nH]c2ccccc2c1/C=N/NC(=O)c1cccc([N+](=O)[O-])c1	5%	-11%	-8%	-8%	1.6µM*	u	u	x	ADP FP counter=41%[91.9 µM]
O=C(O)C1Nc2c(O)cccc2C2C=CCC12 (configuration not stated)	x	3.5µM*	4.5µM*	-2%	4µM*	5.4µM*	u	x
O=C(Nc1scc(-c2ccccc2)c1C(=O)O)c1ccccc1Cl	x	-2%	3%	-8%	x	x	x	x
COC(=O)C(NS(N)(=O)=O)C(C)C (configuration not stated)	1%	1%	1%	x	i	x	x	x
Cc1cc(-c2nc3c4c5c(sc4[nH]c(=O)n3n2)CCC5)c(C)o1	u	u	14µM*	u	13µM*	11µM*	18µM*	u	ADP FP counter=u
CCOc1ccc(C(=O)Nc2ccc(-c3nc4ccccc4[nH]3)cc2)cc1[N+](=O)[O-]	x	0%	-15%	-3%	7.9µM*	u	u	u
CNC(C)[C@@H]1CC[C@@H](N)[C@@H](O[C@H]2[C@H](O)[C@@H](O[C@H]3OC[C@](C)(O)[C@H](NC)[C@H]3O)[C@H](N)C[C@@H]2N)O1 (some centres not stated)	x	3%[21 µM]	x	x	x	x	x	x
Cc1c(C(=O)OCCOC(C)C)[nH]c2c1C(=O)CC(c1ccco1)C2 (configuration not stated)	-5%	u	-12%	-8%	-2%	x	x	x

Bioassay records deposited in PubChem by National Center for Advancing Translational Sciences (NCATS).
